# Results reported in paper PMC7819943, “Rice protein-binding microarrays: a tool to detect cis-acting elements near promoter regions in rice”.
# The full ranking holds about 68,000 sequences; the median of “fluorescence intensity (a.u.)” is about 9,100, and the highest 2% start at about 16,000. The entries come from a sample that favours the highest values as a whole.
# Target: OsWRKY34 (Oryza sativa, UniProt Q0JBA9 1-250)
# Test: protein-binding microarray (RPBM); PBS, 2% BSA, 51.3 ng/ul salmon testes DNA, 50 uM zinc acetate, 200 nM TF, 25 C, 1 h; high values mean tight binding
# Settings: protein: recombinant; tags: N-terminal polyhistidine and DsRed monomer fusion (pET32a); label: CyDye5-dUTP incorporated in the synthesized complementary strand; 3' TTTTT single-stranded linker to array surface; dsDNA, one strand shown
# In short: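 The binding signal is fluorescence intensity per feature, in arbitrary units, read on an Axon 4000B scanner. Polyhistidine- and DsRed-tagged transcription factors (N-terminal fusions) from E. coli BL21-CodonPlus were purified on Ni–NTA and applied at 200 nM for 1 h at 25 °C to a double-stranded, BSA-blocked custom Agilent array in buffer with 50 µM zinc acetate.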
# OsWRKY34, sequence (Q0JBA9 entry or part of it): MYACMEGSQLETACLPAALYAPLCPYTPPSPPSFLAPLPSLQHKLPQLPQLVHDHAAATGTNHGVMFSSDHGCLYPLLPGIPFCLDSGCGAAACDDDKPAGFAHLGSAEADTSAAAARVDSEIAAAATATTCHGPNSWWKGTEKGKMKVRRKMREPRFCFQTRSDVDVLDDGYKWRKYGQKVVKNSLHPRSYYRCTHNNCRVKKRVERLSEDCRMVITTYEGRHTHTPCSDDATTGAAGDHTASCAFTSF
row,Sequence,binding signal
1,AGTGTCTGACACTACTTAAGAAACCATAGCAGTGCTAAAGCGGAGTCACCTAGTGCAG,31200 fluorescence intensity (a.u.)
2,ACCCGTCTCTCTTTCTTTCTTTCTCTCTCTCCTGTGTTTTCGGAGTCACCTAGTGCAG,8600 fluorescence intensity (a.u.)
3,CTGGTTACTTTCTCATTTCTTCCTCGCTCGCGCGCTCTCTCGGAGTCACCTAGTGCAG,10800 fluorescence intensity (a.u.)
4,GTTCATATAGTACGTACTTTTATTCGTTAGTATATATGACCGGAGTCACCTAGTGCAG,9410 fluorescence intensity (a.u.)
5,CAACGGCGAATCAACGCCCGAACCGACTCTTTTATCTTTTCGGAGTCACCTAGTGCAG,9920 fluorescence intensity (a.u.)
6,AACCCACCTGCACGCACCGTCCTTACCTCTGTTCGATTGACGGAGTCACCTAGTGCAG,16800 fluorescence intensity (a.u.)
7,TCTTCACATGCTATTTTGTGTTATTCTTGCCTATAAATGACGGAGTCACCTAGTGCAG,8310 fluorescence intensity (a.u.)
8,CGCCGCCGCCCTCACCCTCGCCGCCGCGCATCCCGCGGTCCGGAGTCACCTAGTGCAG,8120 fluorescence intensity (a.u.)
9,GCTGTGGTCATGGACAGGGGACGGGCTGGGGTCGTCGCGCCGGAGTCACCTAGTGCAG,8090 fluorescence intensity (a.u.)
10,GCACCTCTTTCCTATCACGCGTCACCTTGCTCCATTGTCGCGGAGTCACCTAGTGCAG,19000 fluorescence intensity (a.u.)
11,CTTCTCCCATGCGCCGCCGCAATCTCATCTCTCTGTTTTTCGGAGTCACCTAGTGCAG,9220 fluorescence intensity (a.u.)
12,TCGGCCCGAGCGGTGGCGGTGGCGGTGGCGGAGGAGGAGGCGGAGTCACCTAGTGCAG,10100 fluorescence intensity (a.u.)
13,ACGGCATTTTTCGCCCCTTTTGTCACTGAAACACTTCACCCGGAGTCACCTAGTGCAG,8860 fluorescence intensity (a.u.)
14,GGGGTTTGCTATTCTGGCTCTCTATTAAGCTCATAAAAAACGGAGTCACCTAGTGCAG,23500 fluorescence intensity (a.u.)
15,GGCCATGCTTGAATCTCTCGCCTGACATTCAGACTTCAGACGGAGTCACCTAGTGCAG,8390 fluorescence intensity (a.u.)
16,GGCTTTTATGGGGCGGGCTTTCTTTGGTCAATGGTCACTACGGAGTCACCTAGTGCAG,32200 fluorescence intensity (a.u.)
17,TCTATTTTATAATCGGTGTGTTTGACTGGTATTTTTTAGCCGGAGTCACCTAGTGCAG,8930 fluorescence intensity (a.u.)
18,GGGTTGGTTTGGTTTGGTTGCTTCTTCTCTGCTTCAACGGCGGAGTCACCTAGTGCAG,40000 fluorescence intensity (a.u.)
19,TATCTAAATATTTGACGCCGTTGACTTTTTAAAACATGTTCGGAGTCACCTAGTGCAG,30900 fluorescence intensity (a.u.)
20,CTCTGTTGGTTTCTTGCGGTTTTGATTATTTGTTTGTGGTCGGAGTCACCTAGTGCAG,11900 fluorescence intensity (a.u.)
21,ATAGTTGTTTTGCCTACCCCACCCATGCCGAAGATGGACACGGAGTCACCTAGTGCAG,8790 fluorescence intensity (a.u.)

row,Sequence,binding signal
1,GGGTTTGGGTTTTTAGGTTTGGGGAGTTGGGCTGTGTTTACGGAGTCACCTAGTGCAG,22100 fluorescence intensity (a.u.)
2,ATATTTGACGACGTTGATTTTTTTTAAATATGTTTGACCGCGGAGTCACCTAGTGCAG,9090 fluorescence intensity (a.u.)
3,ATATAGGGGTTGGTCTTCCACGTCAAATTTGGGGTAGATACGGAGTCACCTAGTGCAG,10200 fluorescence intensity (a.u.)
4,ACTTCAGATGTTTCTTGTTCCTACACTTCGCTGCTTCAGTCGGAGTCACCTAGTGCAG,11800 fluorescence intensity (a.u.)
5,CCGTATTTTAATGCACGACACCTTTGACTTTTTGATAAACCGGAGTCACCTAGTGCAG,9990 fluorescence intensity (a.u.)
6,AAGACGAACGGTCAAATATGTGCTAAAAAGTCAACGGTGTCGGAGTCACCTAGTGCAG,9990 fluorescence intensity (a.u.)
7,CATCTCCGCCGGCCGCCGTCCTCGCCATCTTCGCCGTCCTCGGAGTCACCTAGTGCAG,12600 fluorescence intensity (a.u.)
8,CCTTGTACCTCTGTCCAGATTCATTGTACTAAGATATGTCCGGAGTCACCTAGTGCAG,8540 fluorescence intensity (a.u.)
9,TGACGCCGTTGGTTTTTTTAAACATGTTTGACCATTCGTCCGGAGTCACCTAGTGCAG,8990 fluorescence intensity (a.u.)
10,CATCCCTAGTCGGCGTCTTGTCATCGCCGCCCCAATCTCGCGGAGTCACCTAGTGCAG,8260 fluorescence intensity (a.u.)
11,TATATTGCTCTTAATTTATTTGTGTTACTTTTTATGTGTTCGGAGTCACCTAGTGCAG,8330 fluorescence intensity (a.u.)
12,TGCACTAGTATGTATGACGTTGACTGTTTTTTTAAGGACGCGGAGTCACCTAGTGCAG,10200 fluorescence intensity (a.u.)
13,CCTGCTATTGTACCTGCTCTAAGCCAGCTATAACCATATACGGAGTCACCTAGTGCAG,8170 fluorescence intensity (a.u.)
14,TGTTGTTTTGGTCTACAGTTGTCTTTTGAGTTGTTGTATTCGGAGTCACCTAGTGCAG,12200 fluorescence intensity (a.u.)
15,TCCTTAGCTTCCTTCTGTCGACTTGTCTATTCTTTTTTTCCGGAGTCACCTAGTGCAG,17700 fluorescence intensity (a.u.)
16,AAACATGTGCTAAAAAGTCAACGGTGTCAAACATTTTGAACGGAGTCACCTAGTGCAG,10400 fluorescence intensity (a.u.)
17,AGAATCTGACGTTTTATTTCTGAAACTTTCTTTGCATGCACGGAGTCACCTAGTGCAG,8030 fluorescence intensity (a.u.)
18,TTTAGGGGTGTTTGGTTGAGGGGTGAGTGGGATGGGTTGGCGGAGTCACCTAGTGCAG,10300 fluorescence intensity (a.u.)
19,TCGTTGACTTTTTTCTTAGTCAAATTTCTTTAAGTTTGACCGGAGTCACCTAGTGCAG,42400 fluorescence intensity (a.u.)
20,ATATTTTTTCTGTGTTTTGCAATCTTCTATTTTACACTTTCGGAGTCACCTAGTGCAG,11200 fluorescence intensity (a.u.)
21,CTCACAGTAAGCTTGTCCAACAGATCCATTCCTAACCTACCGGAGTCACCTAGTGCAG,8140 ± 110 fluorescence intensity (a.u.)

row,Sequence,binding signal
1,CGTCTCGTGTCTTCTCGTCTCGACCCATCCATCCATCCCACGGAGTCACCTAGTGCAG,8570 fluorescence intensity (a.u.)
2,GTGCTACCTCCATCCCAATATACTTGTCGTTTTAAGTTTTCGGAGTCACCTAGTGCAG,11800 fluorescence intensity (a.u.)
3,ACCTGTATTTGTCATTATTTAGTGGACTCTGCTTAGTTCTCGGAGTCACCTAGTGCAG,19300 fluorescence intensity (a.u.)
4,GGTTTTTTTCCCGCTTATCCCACTTCTAGTCTATCTTTTTCGGAGTCACCTAGTGCAG,19300 fluorescence intensity (a.u.)
5,CACTAAAGTTTCATTGGGTTTTCAGTTTTCACTTCATTATCGGAGTCACCTAGTGCAG,10700 fluorescence intensity (a.u.)
6,GGGGCGGAAACGGGCGAGGGAGGCGCGGGGAGGGTTTAAACGGAGTCACCTAGTGCAG,22600 fluorescence intensity (a.u.)
7,GTAATTCTGTTGTCATACGGTTTATTGTGTGGTTGCTGAACGGAGTCACCTAGTGCAG,9010 fluorescence intensity (a.u.)
8,CACACACTCTCCGGTTTTTTTTTCCTTTTCATTTTTTTCTCGGAGTCACCTAGTGCAG,28000 fluorescence intensity (a.u.)
9,GCTTAATTACATGGGAGAGGCTTTGTTTCTTGTTTATTTTCGGAGTCACCTAGTGCAG,8760 fluorescence intensity (a.u.)
10,TTTTATTCAATATATGTATATAGGTATCTTTGGTTGTTTTCGGAGTCACCTAGTGCAG,8320 fluorescence intensity (a.u.)
11,GCTTTATCGTGCAAACACCTAAGCTGATAAAGGCAAAGGTCGGAGTCACCTAGTGCAG,23200 fluorescence intensity (a.u.)
12,GTACTCCCTCCATCCCTAAATGTTTGACGCCGTTGACTTTCGGAGTCACCTAGTGCAG,16000 fluorescence intensity (a.u.)
13,GAGGTCCCGTCGCTCCGGCGAGCTCCCGCCATCCGCCTCGCGGAGTCACCTAGTGCAG,8630 fluorescence intensity (a.u.)
14,TTTCTCACATGTTTGACCATTCGTCTTATTCAAAAATTTTCGGAGTCACCTAGTGCAG,12800 fluorescence intensity (a.u.)
15,CTTAGCTCGTATGTAGACTTTTGATGGCTTAATCCTATTTCGGAGTCACCTAGTGCAG,8550 fluorescence intensity (a.u.)
16,CTGGCCGCCATCTCCGCCAATCTCGCTGAATCGGACGCCACGGAGTCACCTAGTGCAG,8460 fluorescence intensity (a.u.)
17,TCTTGGCGCTGTCGGTGTGTGGGTGGCGTTATATTTTTTTCGGAGTCACCTAGTGCAG,9900 fluorescence intensity (a.u.)
18,AACCATAAAACATGTGATTCTTTTTTTTAACCAAAACTTACGGAGTCACCTAGTGCAG,8130 fluorescence intensity (a.u.)
19,GATTGGGCGATTTCATCTTCTTCTTGGCCTTGAGGCGGTACGGAGTCACCTAGTGCAG,10000 fluorescence intensity (a.u.)
20,GATTGTAGTTTGTATATGCTGCCCATTTCTGTTGTTCTTTCGGAGTCACCTAGTGCAG,18900 fluorescence intensity (a.u.)
21,GTCTCACTCTCCCAATCCGCCTCGGCCCGAGCGCGCGCGCCGGAGTCACCTAGTGCAG,9530 fluorescence intensity (a.u.)

row,Sequence,binding signal
1,CGCGCCCTCCTCCGCCGCCGCTCGCCGCCGTTCGTCTCCGCGGAGTCACCTAGTGCAG,9840 fluorescence intensity (a.u.)
2,TTTCTTCTTCTCGTCTCTTCTCGCCGCCGCCGCCGCAATGCGGAGTCACCTAGTGCAG,9300 fluorescence intensity (a.u.)
3,CTCCGCATCCCTCTCGCTCCTACCTTACCCCTCGCCGCCACGGAGTCACCTAGTGCAG,10200 fluorescence intensity (a.u.)
4,GAGTGACATTTGGGGTGGTTTTTGCAATTTTCTCTAAATTCGGAGTCACCTAGTGCAG,13000 fluorescence intensity (a.u.)
5,ATCTCCGCCGCCGCCGCCTCCTACTCGTCGCCCTCCTCCTCGGAGTCACCTAGTGCAG,10300 fluorescence intensity (a.u.)
6,TCTACGGGTATCCCGCGTCGACAATATTCCCATGCATTTACGGAGTCACCTAGTGCAG,10900 fluorescence intensity (a.u.)
7,TTGTTGGGTGGGGACGTGGGGTGGGGTTCATGGAGTGGTTCGGAGTCACCTAGTGCAG,24800 fluorescence intensity (a.u.)
8,GGCGTGGGGAGGCGGAGGGAGGGAGGGGAGCGGCTGCGCACGGAGTCACCTAGTGCAG,17700 fluorescence intensity (a.u.)
9,CGTAGAAGATGTTGCTGTTGCCGCCGTTGACGAACTTGGTCGGAGTCACCTAGTGCAG,8810 fluorescence intensity (a.u.)
10,ACGGCCTAGTTTTGGTTGAAGTTTTTGGTAGGGGTTAGTTCGGAGTCACCTAGTGCAG,12300 fluorescence intensity (a.u.)
11,TTGGTTGTGTGTGTGCCGCCGCGAGCCCGTGACGGCGCCCCGGAGTCACCTAGTGCAG,9390 fluorescence intensity (a.u.)
12,GGTGCGTGGGTGGTGGTCTTTTTCTTTTTCCTAGTTACGACGGAGTCACCTAGTGCAG,29400 fluorescence intensity (a.u.)
13,AGCCACGACCCAATCTTCGCTGCGGTTGACTTTAAATTAACGGAGTCACCTAGTGCAG,9760 fluorescence intensity (a.u.)
14,CCACTGACTACTGATGGGTGTGTTGATAGTGTTTTGTCAGCGGAGTCACCTAGTGCAG,8870 fluorescence intensity (a.u.)
15,TCGCAGCAGCTGTTTTACCGGCTAGTTTTTTGCACACATCCGGAGTCACCTAGTGCAG,8600 fluorescence intensity (a.u.)
16,ATCTTTTCTCTTCTCGACTTCTCGTATGCCGCGTCCCGTCCGGAGTCACCTAGTGCAG,11100 fluorescence intensity (a.u.)
17,GGAGCACCTGTCGTGCGCTGCCGCCATGTACGCGGCGCCGCGGAGTCACCTAGTGCAG,8360 fluorescence intensity (a.u.)
18,CAGCCGCCCTACGTCAGCCAAGTCCAACGACAACGCCCAACGGAGTCACCTAGTGCAG,8200 fluorescence intensity (a.u.)
19,CTTCTTAGCTTCCGTGTCATGTTTCTTTTTGTTATCTTTTCGGAGTCACCTAGTGCAG,10800 fluorescence intensity (a.u.)
20,CAGTCTCCTCTGATGCAGTCTCGTTCTCTGTTTCTTTTTGCGGAGTCACCTAGTGCAG,10600 fluorescence intensity (a.u.)
21,TGACGACGCCATTGACTTTTGAACACATGTTTGACCATTCCGGAGTCACCTAGTGCAG,15900 fluorescence intensity (a.u.)
